# From PubChem BioAssay (NCATS)
# Inconclusive results are not listed. Where a call stands in place of a potency, no number is given. More than one record can exist for a structure, and the calls need not agree. Calls of active or inactive are those of the source. Calls come from the whole dose curve; as a rule, active = well fitted curve in the direction sought with a large enough effect; inconclusive = small, poorly fitted or top-dose-only effect, or another doubt; inactive = no such curve, though single readings can be large; an effect the other way counts as inactive or inconclusive.
# Assays:
# UISO = assay: qHTS assay to identify novel small-molecules to repurpose for Merkel cell carcinoma treatment (AID 1296009); details: MCC and control cell lines, CellTiter-Glo viability, 72 h; series mostly up to 46 µM; note: nearly all actives have a fitted effect of over 60% in size
# Summary of the method: (§1)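 Dose-response viability screen; 72 hr exposure at 37 degree celsius; CellTiter-Glo added, 10 min room temperature, luminescence read; RLUs scaled between no-cell and DMSO wells.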
# C33A = assay: Primary qHTS to identify gynecologic anti-cancer compounds using libraries of approved drugs and bioactive compounds (AID 1345084); details: Gynecologic cancer cell panel viability, ATPlite luminescence, 48 h; series mostly up to 57.5 µM; note: nearly all actives have a fitted effect of over 55% in size
# Summary of the method: (§2)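 Five-point cytotoxicity, 48 h drug exposure at 37 C, 5% CO2, on cells seeded 16 h beforehand. ATP content read by ATPlite luminescence.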
# CAOV3 = assay: as above; details: Gynecologic cancer cell panel viability, ATPlite luminescence, 48 h; series mostly up to 57.5 µM
# Summary of the method: as §2
# Es-2 = assay: as above; details: Gynecologic cancer cell panel viability, ATPlite luminescence, 48 h; series mostly up to 57.5 µM
# Summary of the method: as §2
# HeLa = assay: as above; details: Gynecologic cancer cell panel viability, ATPlite luminescence, 48 h; series mostly up to 57.5 µM
# Summary of the method: as §2
# NIH3T3 = assay: qHTS assay to identify novel small-molecules to repurpose for Merkel cell carcinoma treatment (AID 1296009); details: MCC and control cell lines, CellTiter-Glo viability, 72 h; series mostly up to 44.8 µM; note: nearly all actives have a fitted effect of over 60% in size
# Summary of the method: as §1
# MKL-2 = assay: as above; details: MCC and control cell lines, CellTiter-Glo viability, 72 h; series mostly up to 46 µM
# Summary of the method: as §1
# CASKI = assay: Primary qHTS to identify gynecologic anti-cancer compounds using libraries of approved drugs and bioactive compounds (AID 1345084); details: Gynecologic cancer cell panel viability, ATPlite luminescence, 48 h; series mostly up to 57.5 µM; note: nearly all actives have a fitted effect of over 55% in size
# Summary of the method: as §2
# WaGa = assay: qHTS assay to identify novel small-molecules to repurpose for Merkel cell carcinoma treatment (AID 1296009); details: MCC and control cell lines, CellTiter-Glo viability, 72 h; series mostly up to 46 µM; note: nearly all actives have a fitted effect of over 60% in size
# Summary of the method: as §1
# Potency is the fitted concentration of half-maximal effect.
compound,measurement,setting,value
CCN(CCO)CCCOc1ccc2c(Nc3cc(CC(=O)Nc4cccc(F)c4)[nH]n3)ncnc2c1,Potency,UISO,inactive
same,Potency,C33A,inactive
same,Potency,CAOV3,inactive
same,Potency,Es-2,inactive
same,Potency,HeLa,inactive
CC(C)CN(C[C@@H](O)[C@H](Cc1ccccc1)NC(=O)O[C@H]1CO[C@H]2OCC[C@H]21)S(=O)(=O)c1ccc(N)cc1,Potency,NIH3T3,inactive
same,Potency,UISO,inactive
CC(C)CNc1ccnc(NCc2csc(-c3ccccc3)n2)n1,Potency,MKL-2,16.6 µM (active)
same,Potency,UISO,13.2 µM (active)
same,Potency,Es-2,22.4 µM (active)
same,Potency,HeLa,inactive
COc1ccc(Cn2ccc3ccc(C(=O)NO)cc32)cc1,Potency,MKL-2,inactive
same,Potency,C33A,inactive
same,Potency,CAOV3,inactive
same,Potency,CASKI,inactive
same,Potency,Es-2,inactive
same,Potency,HeLa,inactive
C[C@@H]1C[C@H]2[C@@H]3CCC4=CC(=O)C=C[C@]4(C)[C@@]3(F)[C@@H](O)C[C@]2(C)[C@@]1(O)C(=O)CO,Potency,C33A,inactive
same,Potency,CAOV3,inactive
same,Potency,CASKI,inactive
same,Potency,Es-2,inactive
same,Potency,HeLa,inactive
CNC1CCC(N(Cc2cccc(-c3ccncc3)c2)C(=O)c2sc3ccccc3c2Cl)CC1 (stereo not given),Potency,MKL-2,16.6 µM (active)
same,Potency,CASKI,22.4 µM (active)
same,Potency,HeLa,inactive
CC1(C)CC(=O)c2c(C(F)(F)F)nn(-c3ccc(C(N)=O)c(NC4CCC(O)CC4)c3)c2C1 (stereo not given),Potency,UISO,0.166 µM (active)
same,Potency,HeLa,inactive
COC(=O)Nc1ccc(-c2nc(N3CCOCC3)c3cnn(C4CCN(C(=O)OC)CC4)c3n2)cc1,Potency,UISO,0.526 µM (active)
same,Potency,WaGa,6.62 µM (active)
COc1ccc(-c2nc3ccc(C4=NNC(=O)CC4C)cc3[nH]2)cc1 (stereo not given),Potency,C33A,inactive
same,Potency,CAOV3,17.8 µM (active) and inactive
same,Potency,Es-2,inactive
CC[C@H](NC(=O)[C@H](C)NC)C(=O)N1C[C@@H](O)C[C@H]1Cc1c(-c2[nH]c3cc(F)ccc3c2C[C@H]2C[C@H](O)CN2C(=O)[C@H](CC)NC(=O)[C@H](C)NC)[nH]c2cc(F)ccc12,Potency,NIH3T3,inactive
same,Potency,UISO,inactive
CN(C)CCN(C)C(=O)c1ccc(NC(=O)Nc2ccc(-c3nc(N4CCOCC4)c4ccn(CC(F)(F)F)c4n3)cc2)cc1,Potency,UISO,0.105 µM (active)
